Experimental data as given in PubChem BioAssay (Tox21).
Where “and” joins values, the source holds several entries; their conditions need not be identical. Identical values can stand only once. Results filed as inconclusive are left out. Where a structure was tested more than once in an assay, its records may differ in their call. Calls of active or inactive are those of the source. Unless noted, the call rests on the fitted dose curve; in most records, active means well fitted curve in the direction sought with a large enough effect in the repeat runs; inconclusive means weak or mixed curves; inactive means no such curve, though single readings can be large; an effect the other way counts as inactive or inconclusive.

Key:
[1] = qHTS assay to identify small molecule antagonists of the thyroid receptor (TR) signaling pathway - cell viability counter screen (AID 743064); further: nearly all actives have a fitted effect of over 50% in size; further: potency means the concentration at half of the fitted maximal effect
Summary of the method: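 In-well cytotoxicity read by CellTiter-Fluor (30 min, 37 C) following 23.5 h exposure of GH3 cells bearing a TRE-luciferase sensor. Compounds were added alongside 1 nM (final) T3 to drive TR transactivation.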

[2] = system: thyroid hormone receptor (rat, GH3 cells); test: qHTS assay to identify small molecule agonists of the thyroid receptor (TR) signaling pathway (AID 743066; calls by dose curve)
[3] = qHTS assay to identify small molecule antagonists of the estrogen receptor alpha (ER-alpha) signaling pathway - cell viability counter screen (AID 743074; calls by dose curve;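 further: HEK293 cells carrying ER-alpha-UAS-bla reporter stimulated with 17beta-estradiol; nearly all actives have a fitted effect of over 45% in size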; further: potency means the concentration at half of the fitted maximal effect)
[4] = biological target: Estrogen receptor (Homo sapiens) (UniProt P03372); test: qHTS assay to identify small molecule agonists of the estrogen receptor alpha (ER-alpha) signaling pathway (AID 743075; calls by dose curve;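 further: HEK293 GripTite cells with ER-alpha and UAS-driven beta-lactamase reporter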)
[5] = qHTS assay to identify small molecule antagonists of the estrogen receptor alpha (ER-alpha) signaling pathway using the BG1 cell line - cell viability counter screen (AID 743081);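 further: compound given together with 17beta-estradiol as the ER stimulus; nearly all actives have a fitted effect of over 45% in size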; further: potency means the concentration at half of the fitted maximal effect
Aromatase (Homo sapiens) = Aromatase (Homo sapiens) (UniProt P11511); test: qHTS assay to identify aromatase inhibitors (AID 743083); further: nearly all actives have a fitted effect of over 55% in size; further: potency means the concentration at half of the fitted maximal effect
[6] = qHTS assay to identify aromatase inhibitors - cell viability counter screen (AID 743084);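 further: cells stimulated with testosterone during compound exposure; nearly all actives have a fitted effect of over 55% in size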; further: potency means the concentration at half of the fitted maximal effect
[7] = biological target: Aryl hydrocarbon receptor (Homo sapiens) (UniProt P35869); test: qHTS assay to identify small molecule that activate the aryl hydrocarbon receptor (AhR) signaling pathway (AID 743085); further: nearly all actives have a fitted effect of over 15% in size; further: potency means the concentration at half of the fitted maximal effect;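 on activation: HG2L7.5c1 human HepG2 liver cells with stably integrated DRE-driven firefly reporter; series mostly up to about 70 µM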
Summary of the method: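 Luminescence (ONE-Glo) from a dioxin-responsive-element luciferase reporter in HG2L7.5c1 HepG2 cells after 24 hr compound exposure at 37C; viability measured by CellTiter-Fluor fluorescence beforehand.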

[8] = qHTS assay to identify small molecule that activate the aryl hydrocarbon receptor (AhR) signaling pathway - cell viability counter screen (AID 743086); further: nearly all actives have a fitted effect of over 45% in size; further: potency means the concentration at half of the fitted maximal effect
Summary of the method: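 Cytotoxicity counter screen: CellTiter-Fluor signal (30 min, 37 C) in 4000 HepG2 cells/well carrying the DRE-luciferase reporter, following 24 h compound exposure at 37 C.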

[9] = biological target: Peroxisome proliferator-activated receptor gamma (Homo sapiens) (UniProt P37231); test: qHTS assay to identify small molecule agonists of the peroxisome proliferator-activated receptor gamma (PPARg) signaling pathway (AID 743094; active means well fitted activation curve with a large enough effect in the signal ratio in the repeat runs, not every such curve was filed as active; the % refers to the signal ratio)
Summary of the method: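 GeneBLAzer PPARg UAS-bla HEK293H cells carrying a stably integrated beta-lactamase reporter were pre-incubated 5 h at 37C, then exposed to compounds in DMSO for 17 h at 37C; LiveBLAzer B/G FRET substrate was added for 1 h at room temperature and fluorescence read.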

[10] = qHTS assay to identify small molecule antagonists of the peroxisome proliferator-activated receptor gamma (PPARg) signaling pathway - cell viability counter screen (AID 743194); further: nearly all actives have a fitted effect of over 55% in size; further: potency means the concentration at half of the fitted maximal effect
Summary of the method: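 Viability was measured as CellTiter-Glo luminescence in GeneBLAzer PPARg UAS-bla HEK293H cells. These cells had been exposed 17 h at 37 C to compounds together with rosiglitazone at 50 nM final, with the beta-lactamase readout taken in the same wells.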

[11] = qHTS assay for small molecule agonists of the antioxidant response element (ARE) signaling pathway - cell viability counter screen (AID 743203; calls by dose curve; further: nearly all actives have a fitted effect of over 55% in size; further: potency means the concentration at half of the fitted maximal effect)
Summary of the method: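 CellSensor ARE-bla HepG2 cells, 2,000 per well, rested 5 hrs at 37C/5% CO2, then exposed to compound in DMSO for 16 hrs; viability read as CellTiter-Glo luminescence after 30 min at room temperature, in the reporter wells.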

[12] = qHTS assay for small molecule activators of the heat shock response signaling pathway - cell viability counter screen (AID 743209); further: nearly all actives have a fitted effect of over 50% in size; further: potency means the concentration at half of the fitted maximal effect
Summary of the method: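 CellSensor HSE-bla HeLa cells, plated overnight at 37 C/5% CO2, were exposed to compounds in DMSO for 5 h at 37 C. Viability was then read in the same wells by CellTiter-Glo luminescence after 30 min at room temperature.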

[13] = qHTS assay to identify small molecule antagonists of the thyroid receptor (TR) signaling pathway (AID 743065)
Summary of the method: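 Antagonism measured as loss of luciferase signal in GH3 cells stably carrying a TRE-luciferase reporter, co-treated with compound and T3 (1 nM final) for 23.5 h at 37 C. Viability was read in the same well by CellTiter-Fluor.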

[14] = qHTS assay for small molecule activators of the heat shock response signaling pathway (AID 743210; active means well fitted activation curve with a large enough effect in the signal ratio in the repeat runs, with a control signal flat, not every such curve was filed as active; the % refers to the signal ratio;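 further: HeLa cells with beta-lactamase reporter driven by heat shock elements; series mostly up to about 63 µM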)
Summary of the method: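 In HSE-bla HeLa cells, 5 h compound incubation (37 C) precedes addition of LiveBLAzer B/G substrate; after 2.5 h at room temperature, fluorescence intensity indicates reporter induction.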

[15] = qHTS assay to identify small molecule antagonists of the estrogen receptor alpha (ER-alpha) signaling pathway using the BG1 cell line (AID 743080; calls by dose curve;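 further: BG1 cells stimulated with 17beta-estradiol alongside compound; series mostly up to about 70 µM; nearly all actives have a fitted effect of over 25% in size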)
Summary of the method: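 BG1-Luc-4E2 cells (endogenous full-length ER-alpha, stable 4×ERE-luciferase) were starved 5 days in phenol-red-free medium with 10% charcoal-stripped FBS, plated 24 h, then given compound plus 17beta-estradiol for 21.5 h at 37 C; ONE-Glo luminescence read after 30 min.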

[16] = qHTS assay for small molecule agonists of the antioxidant response element (ARE) signaling pathway (AID 743202; active means well fitted activation curve with a large enough effect in the signal ratio in the repeat runs, not every such curve was filed as active; the % refers to the signal ratio; further: potency means the concentration at half of the fitted maximal effect)
Summary of the method: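 An ARE-responsive beta-lactamase gene stably integrated in HepG2 cells serves as reporter. After 5 h plating and 16 h compound incubation at 37 C, fluorescence of the B/G FRET substrate was measured.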

Measured: Potency

Sequence of Peroxisome proliferator-activated receptor gamma (Homo sapiens) (P37231 whole entry, looked up): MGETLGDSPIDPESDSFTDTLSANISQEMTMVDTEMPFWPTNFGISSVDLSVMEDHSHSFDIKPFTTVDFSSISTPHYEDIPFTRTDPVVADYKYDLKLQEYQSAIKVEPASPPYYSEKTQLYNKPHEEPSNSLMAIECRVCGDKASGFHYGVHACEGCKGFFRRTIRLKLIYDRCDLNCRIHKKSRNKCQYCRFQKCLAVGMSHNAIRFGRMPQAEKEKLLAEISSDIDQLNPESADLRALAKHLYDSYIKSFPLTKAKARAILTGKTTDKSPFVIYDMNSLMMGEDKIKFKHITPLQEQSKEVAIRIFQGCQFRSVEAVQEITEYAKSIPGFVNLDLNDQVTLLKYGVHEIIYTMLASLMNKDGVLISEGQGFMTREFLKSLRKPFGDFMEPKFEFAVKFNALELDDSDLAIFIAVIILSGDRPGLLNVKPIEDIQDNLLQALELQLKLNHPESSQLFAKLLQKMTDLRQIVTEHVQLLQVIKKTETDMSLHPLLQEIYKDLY
Sequence of Aryl hydrocarbon receptor (Homo sapiens) (P35869 whole entry, looked up): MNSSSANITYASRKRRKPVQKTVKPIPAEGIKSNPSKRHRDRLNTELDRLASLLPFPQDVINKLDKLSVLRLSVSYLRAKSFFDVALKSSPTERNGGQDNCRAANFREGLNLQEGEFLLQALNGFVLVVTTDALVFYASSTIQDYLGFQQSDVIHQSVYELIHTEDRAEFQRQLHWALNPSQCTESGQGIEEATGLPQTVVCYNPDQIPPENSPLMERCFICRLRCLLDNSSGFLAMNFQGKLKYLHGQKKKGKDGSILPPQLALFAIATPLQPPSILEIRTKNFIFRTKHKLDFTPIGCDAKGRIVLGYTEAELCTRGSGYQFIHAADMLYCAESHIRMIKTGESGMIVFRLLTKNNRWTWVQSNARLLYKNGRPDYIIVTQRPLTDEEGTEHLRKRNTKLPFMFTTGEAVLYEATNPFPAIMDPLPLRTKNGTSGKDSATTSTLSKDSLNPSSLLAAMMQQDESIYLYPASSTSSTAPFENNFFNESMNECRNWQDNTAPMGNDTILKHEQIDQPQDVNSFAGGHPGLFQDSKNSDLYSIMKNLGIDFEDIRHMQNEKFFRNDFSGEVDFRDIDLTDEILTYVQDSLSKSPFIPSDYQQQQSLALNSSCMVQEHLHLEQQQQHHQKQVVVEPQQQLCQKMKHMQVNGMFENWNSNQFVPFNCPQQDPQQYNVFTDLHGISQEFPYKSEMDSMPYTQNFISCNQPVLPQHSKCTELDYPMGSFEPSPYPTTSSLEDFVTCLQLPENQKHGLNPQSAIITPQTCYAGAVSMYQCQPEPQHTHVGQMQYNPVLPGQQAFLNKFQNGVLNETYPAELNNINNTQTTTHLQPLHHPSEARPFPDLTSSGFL
Sequence of Aromatase (Homo sapiens) (P11511 whole entry, looked up): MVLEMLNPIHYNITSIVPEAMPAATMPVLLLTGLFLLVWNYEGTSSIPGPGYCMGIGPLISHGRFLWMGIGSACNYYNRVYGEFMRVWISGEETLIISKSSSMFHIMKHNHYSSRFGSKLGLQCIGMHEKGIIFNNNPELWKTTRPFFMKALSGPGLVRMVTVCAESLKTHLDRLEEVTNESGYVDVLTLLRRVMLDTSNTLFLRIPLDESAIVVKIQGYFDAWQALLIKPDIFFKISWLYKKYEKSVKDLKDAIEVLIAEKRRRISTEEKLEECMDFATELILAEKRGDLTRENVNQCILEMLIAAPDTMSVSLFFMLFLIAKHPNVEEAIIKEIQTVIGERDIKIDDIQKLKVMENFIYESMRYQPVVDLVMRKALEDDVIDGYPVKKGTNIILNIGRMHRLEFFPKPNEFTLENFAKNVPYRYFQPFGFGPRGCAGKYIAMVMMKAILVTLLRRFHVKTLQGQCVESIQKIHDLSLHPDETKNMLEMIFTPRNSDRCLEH
Sequence of Estrogen receptor (Homo sapiens) (P03372 whole entry, looked up): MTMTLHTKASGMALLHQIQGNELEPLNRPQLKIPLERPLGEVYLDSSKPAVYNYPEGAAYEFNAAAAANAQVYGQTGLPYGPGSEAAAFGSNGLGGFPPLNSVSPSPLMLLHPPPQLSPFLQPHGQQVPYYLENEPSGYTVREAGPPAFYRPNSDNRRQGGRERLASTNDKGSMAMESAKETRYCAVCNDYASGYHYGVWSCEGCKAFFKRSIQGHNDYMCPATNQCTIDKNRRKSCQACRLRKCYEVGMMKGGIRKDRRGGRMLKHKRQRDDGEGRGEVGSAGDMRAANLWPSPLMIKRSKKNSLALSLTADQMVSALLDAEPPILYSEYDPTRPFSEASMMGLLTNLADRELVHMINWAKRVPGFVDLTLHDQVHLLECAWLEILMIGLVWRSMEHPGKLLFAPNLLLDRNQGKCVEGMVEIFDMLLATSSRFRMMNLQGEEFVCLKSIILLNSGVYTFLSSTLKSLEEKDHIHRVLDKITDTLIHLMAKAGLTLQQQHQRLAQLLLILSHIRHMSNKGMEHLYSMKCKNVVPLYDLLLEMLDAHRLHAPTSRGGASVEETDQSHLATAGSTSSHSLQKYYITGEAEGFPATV

CCCCCCCCCCCCCC[N+](C)(C)Cc1ccccc1
inactive: [2] | [4] | [5] | [7] | [9]
active: [1] 11.9 µM and 13.9 µM | [3] 21.3 µM and 22.2 µM | Aromatase (Homo sapiens) 29.8 µM and 13.9 µM | [8] 69.6 µM | [10] 22.2 µM and 29.8 µM | [11] 69.6 µM | [12] 44.3 µM and 26.6 µM
inactive and 24.7 µM (active): [6]

CC(N=C(NC#N)Nc1ccncc1)C(C)(C)C (configuration not stated)
not listed: [4] | Aromatase (Homo sapiens) | [9] | [13] | [14] | [15] | [16]
inactive: all other assays above

O=C1CCc2ccc(OCCCCN3CCN(c4cccc(Cl)c4Cl)CC3)cc2N1
active: [1] 11.9 µM | [13] 11.9 µM | [3] 23.9 µM | [10] 15 µM | [11] 16.8 µM | [12] 26.6 µM
inactive: Aromatase (Homo sapiens) | [6] | [7]

CN1CCN2c3ccccc3Cc3ccccc3C2C1 (configuration not stated)
active: [1] 26.6 µM | [13] 23.7 µM | [3] 23.9 µM | [5] 26.6 µM
not listed: [2] | [11] | [15] | [16]
inactive: all other assays above

O=C(O)c1cc(O)c2ccccc2c1O
active: [1] 9.69 µM | Aromatase (Homo sapiens) 9.69 µM | [6] 15.4 µM | [7] 4.86 µM | [8] 54.5 µM | [10] 49 µM | [11] 30.6 µM | [12] 21.9 µM
inactive: [2] | [3] | [4]

O=c1c(O)c(-c2ccc(O)cc2O)oc2cc(O)cc(O)c12
not listed: [6] | [8] | [13] | [14] | [16]
inactive: all other assays above

Oc1ccccc1O
inactive: [2] | [5] | [8] | [9] | [10] | [14]
active: [1] 17.4 µM and 15.4 µM | [13] 43.8 µM and 43.3 µM | Aromatase (Homo sapiens) 27.6 µM | [6] 31 µM | [16] 30.6 µM

CCCCCCCCCCCCOCCOCCOCCOCCOCCOCCOCCOCCOCCO
active: [1] 9.44 µM | [13] 8.41 µM | [3] 10.7 µM | [5] 23.7 µM | Aromatase (Homo sapiens) 10.6 µM | [12] 29.8 µM
inactive: [4] | [6]
